From PubChem
The sample as a whole holds a higher share of hits than the screen did.
ERG Ets-DNA blk: inhibitors of human ERG Ets domain-DNA interaction | P11308 | fluorescence polarization, His-ERG Ets domain / labelled DNA | Potency, µM (doses to about 76.9 µM), without a hit: at the highest dose FP activity, negative = inhibition, most hits filed as inhibitors | hit rate 0.028% among 370,000 | AID 624246; active = well fitted inhibition curve with a large enough effect in the polarisation, with a control signal flat; inconclusive = small, poorly fitted or top-dose-only effect, or effect the other way, or a change in a side signal; inactive = no such curve, though single readings can be large or run the other way; the % refers to the polarisation;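 also: polarization taken with two DNA probes labelled with fluorescein and Texas red; potency is read from the fitted curve at half-maximal effect; % of control where 0% means no effect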
Target sequence (P11308 whole entry, looked up, the tested form may be a part): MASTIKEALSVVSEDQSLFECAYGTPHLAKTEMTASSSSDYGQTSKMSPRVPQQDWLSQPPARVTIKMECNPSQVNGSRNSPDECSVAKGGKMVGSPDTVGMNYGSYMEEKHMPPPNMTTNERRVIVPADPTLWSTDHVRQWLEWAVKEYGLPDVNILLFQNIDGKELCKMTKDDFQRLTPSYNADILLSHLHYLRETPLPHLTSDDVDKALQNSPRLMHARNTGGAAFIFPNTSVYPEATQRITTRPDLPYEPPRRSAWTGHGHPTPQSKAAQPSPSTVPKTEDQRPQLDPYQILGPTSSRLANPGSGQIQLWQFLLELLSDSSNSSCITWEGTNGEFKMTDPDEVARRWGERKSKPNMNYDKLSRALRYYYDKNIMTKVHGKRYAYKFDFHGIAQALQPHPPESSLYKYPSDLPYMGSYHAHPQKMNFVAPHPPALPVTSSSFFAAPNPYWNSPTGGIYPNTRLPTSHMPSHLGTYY
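His-tagged ERG Ets domain (1 uM in the protein solution; 300mM KCl, 50mM Tris-HCl, 1mM EDTA, 1mM DTT, pH 7.5) received compound, then a probe mix of 5 nM fluorescein-DNA and 100nM Texas-615-DNA. Fluorescence polarization was read for both dyes.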
Gal4-VP16 FLuc: inhibits Gal4-VP16 luciferase reporter, ROR gamma counter-screen; hit rate 3.5% among 310,000; Drosophila S2 Gal4-VP16 UAS-luciferase, luminescence, 20 h; Potency, µM (highest dose often 53.6 µM), without a hit: at the top dose activity, negative = inhibition, actives largely listed as inhibitors;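 also: Gal4-VP16 expression switched on by copper sulfate through the metallothionein promoter; potency is read from the fitted curve at half-maximal effect; % is scaled to controls: 0 for no effect and ±100 for the full control effect; nearly all actives have a fitted effect of over 50% in size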
Integrin act MD: activators of alpha7 integrin expression for muscular dystrophy. Potency, µM (highest dose often 38.3 µM), for inactives: top-dose activation, most hits filed as activators. alpha7betagal myoblasts, beta-gal FDG fluorescence, 48 h. hit rate 0.064% among 350,000;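 also: potency is read from the fitted curve at half-maximal effect; 100% = response of the positive control SU9516; nearly all actives have a fitted effect of over 60% in size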
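alpha7betagal+/- myoblasts (passage 13, 250/well) treated 48 h at 37C with compounds at 1:260 dilution of DMSO stock. Lysed, then beta-galactosidase activity read as FDG fluorescence (ex 480/em 540) after 30 min, with pre-read for autofluorescence.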
RORgamma inh: ROR gamma (mouse) transcription inhibition. AID 2551. Drosophila S2 Gal4-RORgamma UAS-luciferase reporter, 20 h. Potency, µM (doses to about 53.6 µM), for the others: at the highest dose activity change, negative = inhibition, most hits filed as inhibitors. hit rate 5.4% among 310,000; also: potency is read from the fitted curve at half-maximal effect; % is scaled to controls: 0 for no effect and ±100 for the full control effect; nearly all actives have a fitted effect of over 60% in size
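Stably transfected Drosophila Schneider cells are the test system, with ROR gamma fused to Gal4 and luciferase under UAS control; luminescence is read after 20 hr of 700 uM copper sulfate induction at ambient temperature.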
Giardia killer: kills Giardia lamblia. activity change, % at 7.66 µM, hits read low. hit rate 0.15% among 340,000. Giardia lamblia trophozoite viability; in the data active = activity change below about -80%; inconclusive = between about -30% and that limit;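 also: parasites exposed to compound for two days anaerobically before the ATP read; % is scaled to controls: 0 for no effect and ±100 for the full control effect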
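Anaerobic 48 hrs incubation at 37 deg C of 100 trophozoites/well with test compounds; ATPLite 1-Step luminescence, 15-30 min RT, reports cellular ATP as viability.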
Active calls of the source: *; ? = inconclusive; / = not tested or not shown; ! = repeats disagree; [ ] = remark or other dose. Unless noted, calls follow the shape of the dose curve; as a rule, active = well fitted curve in the direction sought with a large enough effect; inconclusive = small, poorly fitted or top-dose-only effect, or another doubt; inactive = no such curve, though single readings can be large; an effect the other way counts as inactive or inconclusive.

SMILES	ERG Ets-DNA blk	Gal4-VP16 FLuc	Integrin act MD	RORgamma inh	Giardia killer
CCn1cc(C(=O)O)c(=O)c2cc(F)c(N3CCN(C(=S)NC(=O)c4cc(OC)cc(OC)c4)CC3)cc21	2%	6.3µM*	32%	2.5µM*	1
O=C(N/N=C/c1cn(-c2ccccc2)nc1-c1cccs1)c1ccccc1F	-3%	6.3µM*	-31%	5µM*	8
Cc1csc(NC(=O)c2cc3c(s2)CCCC3)n1	8%	?	3%	10%	?
CCOc1cc(NC(=S)Nc2ccccc2)c(OCC)cc1NC(=O)c1ccc(OC)cc1	-8%	11µM*	-44%	4µM*	11
COc1ccc(C)cc1S(=O)(=O)NCCC1=CCCCC1	-6%	11µM*	5%	-11%	7
CCCNC(=O)c1csc(Nc2cccc3ccccc23)n1	-1%	0%	12%	25%	-21
Cc1ccc(C(=O)NC(=S)NNC(=O)c2ccccc2[N+](=O)[O-])cc1	-15%	3.2µM*	11%	3.2µM*	7
CN(C)c1ccc(/C=N/N2CCN(Cc3ccccc3Cl)CC2)cc1	-8%	15%	4%	-21%	-29
Cc1ccc(N2C(=O)CS(=O)(=O)C23C(=O)N(Cc2ccccc2C)c2ccccc23)cc1Cl (centres undefined)	-7%	/	/	/	/
Cn1c(=O)c2c(nc(NCc3ccco3)n2Cc2ccccc2Cl)n(C)c1=O	11%	4.5µM*	-44%	-35%	29
COC(=O)c1ccc(NC(=S)Nc2ccccn2)cc1	-8%	1µM*	5%	1µM*	-2
CCCn1c(C(O)c2cc(OC)c(OC)c(OC)c2)nc2ccccc21 (centres undefined)	6%	?	9%	?	-13
O=C(/C=C/c1ccc(Cl)cc1)Nc1ccc(N2CCOCC2)cc1	-2%	9%[10 µM]	24%	12%	-21
N=C1N=C(N)c2cc3ccccc3cc21	/	-6%	/	-2%	/
CCCCCC(=O)N=Nc1c(O)[nH]c2ccc([N+](=O)[O-])cc12	-22%	-4%	32%	-3%	-13
O=C(NCc1cccnc1)c1cc(C(=O)NCc2cccnc2)cc([N+](=O)[O-])c1	/	/	-13%	/	/
CC(C)C1Cc2c(sc(NC(=S)NC(=O)c3ccccc3)c2C#N)CO1 (centres undefined)	15%	?	-8%	5.6µM*	-23
O=C(c1cc(-c2ccco2)on1)N1CCOCC1	-2%	-9%	7%	-6%	0
S=C(NCc1ccco1)Nc1ccc(Br)cn1	-2%	3.5µM*	6%	3.2µM*	-1
C/C(=N\Nc1cc(Cl)nc(C)n1)c1ccc(C)cc1	-1%	/	?	/	-5
C/C(=N\NC(=O)c1nnn(-c2nonc2N)c1CN1CCCCC1)c1ccccc1O	7%	?	-32%	6.3µM*	-3
COc1cc(C(=O)NCc2ccco2)c(Br)c(OC)c1OC	/	3%	-10%	13%	-14
c1ccc(-c2ccc3c(c2)c2c4n3CCN=C4CCC2)cc1	2%	?	-58%	11µM*	0
COc1ccc(C(=O)O/N=C(\N)Cc2ccc(Cl)c(Cl)c2)cc1OC	4%	6.3µM*	18%	?	-10
CCCCOc1ccc(C(=O)C(CN2CCOCC2)c2ccccc2)cc1 (centres undefined)	-7%	?	-57%	?	3
SMILES	ERG Ets-DNA blk	Gal4-VP16 FLuc	Integrin act MD	RORgamma inh	Giardia killer
CC1=C(C(=O)O)N2C(=O)[C@@H](NC(=O)[C@@H](N)c3ccc(O)cc3)[C@@H]2SC1	/	6%[17 µM]	/	4%[2.98 µM]	/
Cc1nc(NCc2ccccc2)c2nc(-c3ccccc3)n(CCN3CCCC3)c2n1	/	6%	/	-23%	/
O=C(COC(=O)CCN=C1NS(=O)(=O)c2ccccc21)NNC(=O)c1ccc(Cl)cc1	4%	/	-46%	/	4
Cc1ccn2c(NC3CCCCC3)c(C(C)C)nc2c1	-4%	-1%	-13%	8%	7
CC1=NN(c2ccc(C)c(C)c2)C(=O)/C1=C\C=C\c1ccc([N+](=O)[O-])o1	29%	?	-59%	10µM*	-17
O=C(NC1CCCCCC1)c1cc2ccccc2oc1=O	3%	?	-14%	10µM*	-1
O=C(Nc1ccccn1)c1cc(-c2ccc(Cl)s2)nc2ccccc12	-2%	/	0%	/	?
CC1(C)CC[C@]2(C(=O)O)C(O)C[C@@]3(C)C(=CCC4[C@@]5(C)CCC(O)C(C)(C)C5CC[C@@]43C)C2C1 (some centres undefined)	/	-29%	/	1.4µM*	/
COc1ccc(-c2cc3nc[nH]c(=O)c3s2)cc1	-9%	-15%	15%	-32%	?
Fc1ccc(C2=NNC(=NCc3ccccc3)SC2)cc1F	6%	-26%	-71%	14µM*	2
CC(C)CNC(=S)NC(=O)c1ccc(Cl)cc1Cl	0%	5.6µM*	12%	7.1µM*	-13
O=C(O)c1ccccc1NC(=O)c1cc2ccccc2oc1=O	1%	?	-38%	13µM*	?
Nc1ccccc1C(=O)NNC1=C(C(=O)C(F)(F)F)CCC1	2%	?	?	7.1µM*	-6
CS(=O)(=O)c1ccc(Cl)c(NC(=O)c2cccc(-n3cnnn3)c2)c1	-9%	/	-11%	/	-27
O=C(CCN1CCCCCC1)c1ccccc1	0%	-8%	-20%	-8%	5
Cc1cc(C)cc(NC(=S)N2CCN(c3ccc(F)cc3)CC2)c1	3%	-25%	-1%	7.1µM*	31
Cc1cc(NC(=O)/C=C/c2cccc(F)c2)n(-c2nc3ccccc3[nH]2)n1	-1%	2.8µM*	0%	1.6µM*	-6
Cn1c(=O)c2c(nc(NCc3ccco3)n2C/C=C/c2ccccc2)n(C)c1=O	0%	4.5µM*	0%	2.2µM*	12
O=C(Nc1cccc(Cl)c1N1CCOCC1)c1ccc(Br)o1	0%	-4%	17%	-16%	-4
C(=N\NC1=Nc2cccc3cccc1c23)/c1ccccc1	27%	?	-4%	2.2µM*	14
COCCNc1c2c(nc3c(-c4ccccc4)c(C)nn13)CCCC2	-8%	-2%	-5%	?	8
CCCCC[C@H](O)/C=C/[C@H]1OC(O)C[C@H](O)[C@@H]1C/C=C\CC(=O)O (some centres undefined)	/	0%	/	9%	/
Cn1ccnc1SCc1ccc([N+](=O)[O-])cc1	-1%	2%	-11%[7.66 µM]	-27%	-2
CCC(=O)N1CCc2cc(S(=O)(=O)NCCC(=O)Nc3cc(C)ccc3OC)ccc21	4%	/	/	/	/
Oc1oc(-c2ccccc2)nc1/C=N/c1nccs1	-2%	?	14%	16µM*	-12
Cc1ccc(-c2ocnc2C(=O)Nc2ccccc2NC(=O)c2ccccn2)cc1	3%	11µM*	-25%	1.6µM*	-18
Oc1ccc(/C=C/c2ccc3cccc(O)c3n2)cc1Br	32%	18µM*	0%	3.2µM*	-2
Cc1cc(C)nc(NC(=S)Nc2cccc(Cl)c2Cl)c1	9%	1.8µM*	?	0.4µM*	-12
Cc1cccc(/C=N/NC(=O)CN2CCCCCCC2)c1	-7%	-17%	35%	-24%	2
CCc1ccc2c(c1)cc(CN(C(=S)Nc1cccc(C)c1)C1CC1)c1nnnn12	/	10%	13%	6.3µM*	-9
